CHRM1 antagonist – human M1 muscarinic receptor antagonists, primary screen, CHO-K1 cells, Fluo-8 calcium fluorescence, 1536-well; CHO-K1 hM1, ACh EC80 antagonist; inhibition, % at 3 µM; 360,000 compounds, 1.3% hits;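 active = percent inhibition above its own plate's cutoff, namely the mean of that plate's compound wells plus 3 SD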;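 note: peak over basal fluorescence ratio during 140 s after agonist addition; 0% = ACh EC80 plus DMSO and 100% = DMSO alone without agonist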
Target sequence (P11229 whole entry, looked up): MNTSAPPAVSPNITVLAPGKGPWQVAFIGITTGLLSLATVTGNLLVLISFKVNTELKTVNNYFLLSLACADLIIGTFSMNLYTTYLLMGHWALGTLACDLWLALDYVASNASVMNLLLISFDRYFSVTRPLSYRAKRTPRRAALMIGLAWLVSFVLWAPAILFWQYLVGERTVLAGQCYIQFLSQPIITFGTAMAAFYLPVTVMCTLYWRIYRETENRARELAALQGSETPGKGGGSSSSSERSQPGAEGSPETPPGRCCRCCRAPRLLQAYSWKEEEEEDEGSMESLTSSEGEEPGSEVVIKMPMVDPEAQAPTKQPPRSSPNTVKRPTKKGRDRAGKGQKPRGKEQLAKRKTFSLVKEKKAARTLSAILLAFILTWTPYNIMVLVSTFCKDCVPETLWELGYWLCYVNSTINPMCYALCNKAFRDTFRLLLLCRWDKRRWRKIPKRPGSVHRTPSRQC
CHO-K1 Ca PAM – nonselective calcium activators in parental CHO-K1 cells, primary screen, counter-screen for M1 PAM project, cell-based, Fluo-8 calcium fluorescence, full deck, 1536-well | activation, % at 3 µM | AID 602247, 2012 | ATP EC20; 0% at ATP EC20, 100% at ATP max | 360,000 compounds, 0.02% hits;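 active = activation above the run cutoff, the mean activation of all test compounds plus 3 SD, cut at about 40% in these data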;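 note: peak over basal fluorescence ratio in a 140 s read after ATP addition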
CHO-K1 Ca ag – counter-screen for M1 agonists: effect in parental CHO-K1 cells | Fluo-8 calcium fluorescence; scaled to maximal ATP response, vehicle zero | activation, % at 3 µM | 360,000 compounds, 0.48% hits; in the data active = activation above about 15%;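 note: untransfected CHO-K1 host cells lacking M1 receptor as counterscreen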
CHO-K1 Ca antag – nonselective inhibitor or artifact in parental CHO-K1 cells; ATP-induced calcium, Fluo-8 fluorescence; inhibition, % at 3 µM; 360,000 compounds, 0.6% hits;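 active = inhibition above a per-plate cutoff, the plate's mean sample inhibition plus 3 SD, cut at about 24% in these data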;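 note: 0% = DMSO plus EC80 ATP and 100% = DMSO alone without ATP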
M1 ag – human M1 muscarinic receptor agonists, primary screen, Fluo-8 calcium fluorescence, CHO-K1 cells, HTS. Muscarinic acetylcholine receptor M1 (Homo sapiens), P11229. CHO-K1 hM1, agonist mode; 0% DMSO, 100% acetylcholine EC100. activation, % at 3 µM. 360,000 compounds, 0.33% hits;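 active = activation above the run's mean compound activation plus 3 SD, cut at about 16% in these data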;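 note: peak over basal fluorescence ratio within a 140 s kinetic read after compound addition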
CHRM1 PAM – human M1 muscarinic receptor positive allosteric modulators, primary screen, CHO-K1 cells, Fluo-8 calcium fluorescence, 1536-well | 360,000 compounds, 0.088% hits | activation, % at 3 µM | CHO-K1 hM1, ACh EC20; 0% = ACh EC20, 100% = maximal ACh | AID 588819, 2011; in the data active = activation above about 19%, passing the limit was not always enough
Starred values were filed as active, the others as inactive. Hits are enriched below; roughly 2.4% of the tested compounds scored in any of these assays.

SMILES | CHRM1 antagonist | CHO-K1 Ca PAM | CHO-K1 Ca ag | CHO-K1 Ca antag | M1 ag | CHRM1 PAM
O=C(NC(=S)NNC(=O)c1cccs1)c1ccc(Br)o1 | -16 | 0 | 14 | -6 | 33* | -4
CC(Sc1nc(N)cc(=O)[nH]1)C(=O)Nc1cccc(Cl)c1 (stereo not given) | 6 | -14 | 0 | 15 | -2 | -1
NNC(=O)c1cc(C23CC4CC(CC(C4)C2)C3)[nH]n1 | -7 | -8 | 17* | 2 | 3 | 6
Cc1onc(-c2ccccc2)c1C(=O)N(Cc1ccco1)Cc1cccs1 | -1 | 13 | 1 | -10 | -5 | -2
COCc1ccc(C(=O)NCC2(N3CCCCC3)CCCCC2)cc1 | 2 | -18 | 16* | -2 | -9 | 1
CC(Oc1ccc(Br)cc1)C(=O)Nc1ccc(S(=O)(=O)NC2=NCCCCC2)cc1 (stereo not given) | 18 | -12 | 23* | -4 | 29* | -8
CC(CN(C)C)CN1c2ccccc2CCc2ccccc21 (stereo not given) | 98* | 8 | 1 | 8 | -4 | -26
CC(=O)Nc1ccc(-c2ccnc3c2CC(C(=O)NCc2ccco2)O3)cc1 (stereo not given) | -1 | 13 | 2 | 8 | -2 | 4
O=C(NCc1ccccn1)c1ccccc1OCc1ccc(F)cc1 | -3 | -21 | 0 | 19 | 2 | 3
O=C(c1cc(COc2ccc(F)cc2Cl)on1)N1CCN(C2CCCCC2)C(=O)C1 | 28* | -19 | 21* | 17 | 2 | -14
COc1cccc(NC(=O)COC(=O)c2ccc(S(=O)(=O)NCc3ccco3)cc2)c1 | -8 | 8 | 1 | -1 | -2 | 3
O=C1C2C3C=CC(C3)C2C(=O)N1c1ccc(N2CCN(c3ccccn3)CC2)c([N+](=O)[O-])c1 (stereo not given) | 39* | -13 | 14 | 20 | 1 | -17
CCOC(=O)c1cnc(-n2nc(C)cc2C)nc1N1CC(C)OC(C)C1 (stereo not given) | 10 | -6 | 0 | 24* | -4 | -5
CCOCCc1nnc(NC(=O)CCS(=O)(=O)c2ccccc2)s1 | -4 | -8 | 1 | -15 | -5 | 8
Cc1ccc(NC(=O)CN2CCc3cc4c(cc3C2C)OCCCO4)cc1 (stereo not given) | 53* | 1 | 5 | -1 | -4 | -22
Cc1c(Cl)c([N+](=O)[O-])nn1CCCC(=O)Nc1c(C)n(C)n(-c2ccccc2)c1=O | 67* | 18 | 1 | -9 | -8 | -25
Cc1cc(C)c(CN2CCN(C(=O)Cn3cnc4c(NCc5ccccc5)ncnc43)CC2)c(C)c1 | 1 | -10 | 1 | 25* | -1 | 1
CCCSc1nnc(-c2ccccc2NC(=O)CC)c(=O)[nH]1 | 2 | -4 | 0 | 0 | -2 | 6
CCNC(=O)COC(=O)c1cc(-c2ccc(OC)cc2)nc2ccccc12 | 14* | -16 | 0 | 24 | -3 | -9
CN(CC(=O)Nc1ccccc1Cl)C(=O)c1cccc(S(=O)(=O)N2CCN(c3ccccc3)CC2)c1 | 20 | -18 | 5 | 28* | -1 | -7
CC(C)CNCC(=O)N1c2ccccc2Sc2ccccc21 | 93* | 15 | 1 | -2 | -6 | -22
Cc1ccc2c(c1)nnn2C1CCN(S(=O)(=O)c2ccc(C(=O)O)cc2)CC1 | 5 | 12 | 3 | -12 | -4 | 3
CCOC(=O)[C@H]1[C@H]2COc3ccc(Cl)cc3[C@@H]2N2C(=O)[C@@H](C)NC(=O)[C@@]12C | 2 | 16 | 0 | -12 | -3 | 0
COc1ccccc1C(=O)Nc1ccc(S(=O)(=O)N2CCCCC2)cc1 | -3 | 0 | 3 | -11 | -5 | -2
N=C1/C(=C\c2coc3ccccc3c2=O)C(=O)N=C2SC(c3ccncc3)=NN12 | 58* | -23 | 69* | 29* | 51* | -21

Bioassay records as filed in PubChem BioAssay.
